Results reported in PubChem BioAssay (NCATS).
Inconclusive results are not listed. Where a call stands in place of a potency, no number is given. Activity calls are given as the source filed them. Calls follow the shape of the dose curve; as a rule, active = well fitted curve in the direction sought with a large enough effect; inconclusive = small, poorly fitted or top-dose-only effect, or another doubt; inactive = no such curve, though single readings can be large; an effect the other way counts as inactive or inconclusive.

Test: qHTS for Inhibitors of Plasmodium falciparum (HB3) proliferation (AID 504318); also: nearly all actives have a fitted effect of over 60% in size; also: potency is read from the fitted curve at half-maximal effect
Settings: P. falciparum HB3 in erythrocytes, SYBR Green DNA, 72 h; series mostly up to 7.21 µM
How it was run: (§1)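 Erythrocytes infected with P. falciparum line (0.3% parasitemia, 2.5% hematocrit final) incubated with compounds 72 h at 37 °C, 5% CO2; SYBR Green lysis buffer added, fluorescence read next day. Normalized to 0.29 uM artemisinin and DMSO.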

Structure (SMILES) | Potency
COC(=O)C1(C(=O)OC)CC(CO)C(=O)[C@@H]1c1ccccc1 (stereo partly specified) | inactive
COC(=O)[C@@H](NC(=O)N1CCc2nc(-c3ccccc3)c3c(c2C1)CO[C@@H](C)C3)C(C)C | inactive
COc1cc2c(cc1OC)[C@@H]1O[C@](CCCCN3C(=O)c4ccccc4C3=O)(C2)Oc2cc(C)n(-c3ccccc3)c(=O)c21 | 1.2 µM (active)
CC(C)CON=C1C[C@@H](O)[C@@H](O)[C@@H]2[C@H]3C(=O)N(C4CCCCC4)C(=O)[C@@H]3CC[C@H]12 | inactive
COc1ccc2c(c1)O[C@@H](c1cccc(C(F)(F)F)c1)[C@H](OC(=O)N[C@H]1CCCc3ccccc31)C2=O | inactive
COC(=O)[C@@H]1[C@@H](C)N(CCc2cc(OC)c(OC)c(OC)c2)C(=O)N[C@H]1c1ccccc1 | inactive
C=CCN1c2ccccc2[C@]23C[C@@H](C(=O)OC)N(S(=O)(=O)c4cccs4)C2=NC(C(=O)OC)=C(C(=O)OC)[C@H]13 | inactive
COC(=O)CCC(=O)OC1(C)C(=O)C=C2C=C(C3CC3)N(C3CC3)C=C2C1=O (stereo unspecified) | inactive

Test: qHTS for Inhibitors of Plasmodium falciparum (CP250) proliferation (AID 504320)
Settings: P. falciparum CP250 in erythrocytes, SYBR Green DNA, 72 h; series mostly up to 6.7 µM
How it was run: as §1

Structure (SMILES) | Potency
COC/C=C/C1=CC2=CC(=O)C(C)(OC(=O)c3cnc4ccccc4n3)C(=O)C2=CN1CCCCO (stereo unspecified) | inactive
CCN1C(=O)N[C@@H](c2cccs2)C(C(C)=O)=C1C | inactive
CC(=O)C1=C(C)N(Cc2ccccc2)C(=O)N[C@H]1c1ccco1 | inactive
COC(=O)C1=C(C(=O)OC)[C@@H]2N(C)c3ccc(OC)cc3[C@@]23C[C@@H](C(=O)OC)N(S(=O)(=O)c2cccs2)C3=N1 | inactive
COC(=O)[C@]1(C)C=C[C@@H](C)[C@H](c2ccccc2Br)N1C(=O)C(F)(F)F | inactive
CCN1C(=O)[C@@H]2[C@H]3[C@H](O)[C@H](O)CC(=NO[C@@H](C)c4cc(-c5c(C)cc(C)cc5C)no4)[C@@H]3CC[C@H]2C1=O | inactive
CC1(C)O[C@@H]2[C@@H](O1)C(c1ccccc1)(c1ccccc1)OP(=O)(O)OC2(c1ccccc1)c1ccccc1 | inactive
CCCCc1nc2c(c3c1C[C@H](C)OC3)CN(S(=O)(=O)c1ccc(Cl)c3nonc13)CC2 | inactive
COC(=O)CC=C[C@@H](C)[C@H](OC)c1cc(F)ccc1Br | inactive
COC(=O)N[C@@H](c1ccccc1)[C@]1(C(=O)OC)CCCC1=O | inactive
COC(=O)CCC(=O)OC1(C)C(=O)C2=CN(c3ccccc3)C(c3ccc(OC)cc3)=CC2=C(Br)C1=O (stereo unspecified) | inactive
COC(=O)CCC(=O)OC1(C)C(=O)C2=CN(Cc3ccc(OC)cc3)C(c3ccc(OC)cc3)=CC2=C(Br)C1=O (stereo unspecified) | inactive
CCCC[C@]12Cc3cc(OC)c(OC)cc3[C@H](O1)C1=C(O2)C(=O)c2ccccc2C1=O | inactive
COC(=O)c1ccccc1S(=O)(=O)N1CCc2nc(COc3ccccc3)c3c(c2C1)CO[C@@H](C)C3 | inactive
CCOC(=O)CN1C(=O)N[C@@H](CCc2ccccc2)[C@@H](C(=O)OC)[C@H]1C | inactive
COC(=O)[C@@H](NC(=O)N1CCc2nc(-c3ccc(OC)cc3C)c3c(c2C1)CO[C@@H](c1ccccc1)C3)C(C)C | inactive
CCCCC1=CC2=C(c3ccco3)C(=O)C(C)(OC(=O)c3ccc(OC)cc3)C(=O)C2=CN1CCc1c[nH]c2ccccc12 (stereo unspecified) | inactive
COC(=O)CCCC1=CC2=C(c3ccccc3)C(=O)C(C)(OC(=O)C3CCCC3)C(=O)C2=CN1Cc1ccccc1 (stereo unspecified) | inactive
C=C(C)C(=O)c1ccc2c(c1)OCO2 | inactive
C=CC1=C2C=C(C3CC3)N(Cc3ccco3)C=C2C(=O)C(C)(OC(=O)c2ccco2)C1=O (stereo unspecified) | inactive
COC/C=C/C1=CC2=CC(=O)C(C)(OC(=O)c3cnc4ccccc4n3)C(=O)C2=CN1Cc1ccc2c(c1)OCO2 (stereo unspecified) | inactive
O=C(NS(=O)(=O)c1ccc(F)cc1)O[C@@H]1C(=O)c2cc(Br)ccc2O[C@H]1c1ccc2c(c1)OCO2 | inactive
C=C(C(C)=O)C(O)c1cccs1 (stereo unspecified) | inactive
COC(=O)[C@@H]1[C@@H](C)N(CCc2cc(OC)c(OC)c(OC)c2)C(=O)N[C@H]1c1ccccc1 | inactive
CCN1C(=O)N(C)[C@@H](c2ccccc2)C(C(=O)OC)=C1C | inactive
CCN1C(=O)N[C@@H](c2cccc(F)c2)C(C(C)=O)=C1C | inactive
COC/C=C/C1=CC2=CC(=O)C(C)(OC(=O)c3cnc4ccccc4n3)C(=O)C2=CN1CCOC (stereo unspecified) | inactive
COC(=O)C1=C(C(=O)OC)[C@@H]2N(C)c3ccc(OC)cc3[C@@]23C[C@@H](C(=O)OC)N(S(=O)(=O)c2ccc4c(c2)OCCN4C)C3=N1 | inactive
